{"source": "ChEMBL document CHEMBL3988442", "about": "“University of Dundee, Small-Polar-MMV Screening Library” (2021)", "note": "Among all 48,000 compounds or so, about 13,000 (27%) showed an effect of 50% or more. The list shows a part of the results.", "data": [{"tested_on": "Wolbachia pipientis", "assay": "Anti-Wolbachia Cell-Based Screen", "type": "functional", "parameters": "scale not given: in the data most compounds retested in dose-response had high values", "conditions": "5 µM", "units": {"Percent Effect": "%"}, "values": [{"smiles": "CCOCC1CN(CC2CC2)Cc2cnn(C)c21", "note": "(centres undefined)", "Percent Effect": -17.33}, {"smiles": "NC(=O)CSCC(=O)N1CCc2cc(Cl)cc(Cl)c2C1", "Percent Effect": -10.26}, {"smiles": "O=C1CN(CCCNS(=O)(=O)c2cccc(C(=O)NC3CC3)c2)CCN1", "Percent Effect": -1.221}, {"smiles": "CCN(Cc1ccncc1)C(=O)c1cc(C)c(C)c(S(N)(=O)=O)c1", "Percent Effect": 3.273}, {"smiles": "CC(C)CS(=O)(=O)CCNc1ncccn1", "Percent Effect": -11.8}, {"smiles": "COCCNC(=O)NC(C)COc1ccc(F)cc1F", "note": "(centres undefined)", "Percent Effect": 119.4}, {"smiles": "Cc1csc(CCNC(=O)C2CCCN(C3CCOCC3)C2)n1", "note": "(centres undefined)", "Percent Effect": -10.65}, {"smiles": "Cn1ccnc1SCCNC(=O)CC1CCc2ccccc21", "note": "(centres undefined)", "Percent Effect": -4.259}, {"smiles": "COc1ccccc1[C@@H]1CN(Cc2ccncc2)C[C@H]1C(=O)O", "Percent Effect": -10.92}, {"smiles": "O=C1c2cnc(N3CCOCC3)nc2CN1c1ccc2c(c1)OCO2", "Percent Effect": -5.261}, {"smiles": "CN(Cc1ncc(-c2ccccc2)o1)C1CCCN(c2cccnn2)C1", "note": "(centres undefined)", "Percent Effect": 2.582}, {"smiles": "Cc1nc(NC2CCCCC2)cc(C2CCCNC2)n1.Cl", "note": "(centres undefined)", "Percent Effect": 84.03}, {"smiles": "NC(=O)N1CCC2(CC1)CN(c1ncccn1)CCO2", "Percent Effect": -107.3}, {"smiles": "CSC(C)(C)CNC(=O)NCC[S+]([O-])c1ccccc1F", "note": "(centres undefined)", "Percent Effect": 3.709}, {"smiles": "CCCn1cnc(S(=O)(=O)Nc2cccnc2-n2cccn2)c1", "Percent Effect": 0.1975}, {"smiles": "COc1cccc2cc(CNCc3ccc(N4CCCC4)nc3)oc12", "Percent Effect": 106.9}, {"smiles": "Cc1nccn1CCC1CCCCN1Cc1ccc(N(C)C)nc1", "note": "(centres undefined)", "Percent Effect": 13.8}, {"smiles": "OC(c1cccs1)C1CCN(c2ncccn2)CC1", "note": "(centres undefined)", "Percent Effect": 0.2293}, {"smiles": "Cc1nc(C)c(S(=O)(=O)NC(=O)c2sccc2C)s1", "Percent Effect": 101.5}, {"smiles": "Cc1cc(Cn2cncc(Br)c2=O)on1", "Percent Effect": 0.4664}, {"smiles": "Cc1csc(CNC(=O)NC(C)c2ccc3c(c2)CCC(=O)N3)n1", "note": "(centres undefined)", "Percent Effect": 108.8}, {"smiles": "COc1ccc(-c2cc(CC3(NCc4ccc(C)o4)COC3)no2)cc1", "Percent Effect": 0}, {"smiles": "N#CCCN(CCC#N)C(=O)CN1CCCC1Cc1cccc(F)c1", "note": "(centres undefined)", "Percent Effect": -4.236}, {"smiles": "CC(C)N(C)Cc1cnc2n1CCN(CCc1ccccc1)C2.O=C(O)C(F)(F)F.O=C(O)C(F)(F)F", "Percent Effect": 1.323}, {"smiles": "O=C(CCCn1nnc(-c2ccc(F)cc2)n1)N1CCOCC(CO)C1", "note": "(centres undefined)", "Percent Effect": -1.392}, {"smiles": "O=C(NC[C@H]1OC[C@@H](NC(=O)c2ccccc2)[C@@H]1O)c1ccncc1", "Percent Effect": -2.654}, {"smiles": "O=C(Nc1cc(C(F)(F)F)c[nH]c1=O)N1CCOCC1", "Percent Effect": 95.88}, {"smiles": "CCOc1ccc2ccccc2c1CNCC1CCNCC1.Cl.Cl", "Percent Effect": 8.229}, {"smiles": "CCCC(O)CNc1cncc(Br)c1", "note": "(centres undefined)", "Percent Effect": -5}, {"smiles": "FC(F)(F)c1ccc2[nH]c([C@H]3CCNC3)nc2c1", "Percent Effect": -0.9457}, {"smiles": "O=C(NCc1ccc(-c2ccn[nH]2)cc1)N1CCC(N2CCCC2)C1", "note": "(centres undefined)", "Percent Effect": 1.692}, {"smiles": "O=C(c1cnc(-c2cccs2)s1)N1CCCC(n2cccn2)C1", "note": "(centres undefined)", "Percent Effect": 0.5894}, {"smiles": "O=C(CN1CC(c2nc(Cc3ccccc3)no2)C1)NCC1CCCO1.O=C(O)C(=O)O", "note": "(centres undefined)", "Percent Effect": 1.544}, {"smiles": "COC(=O)c1ccc2ccn(CC3CCCN(C)C3)c(=O)c2c1", "note": "(centres undefined)", "Percent Effect": -29.85}, {"smiles": "CN1CCN(C[C@H]2OC[C@@H]3CCN(Cc4ccsc4)C[C@@H]32)CC1", "Percent Effect": 98.94}, {"smiles": "O=C(O)C(F)(F)F.O=C(O)C(F)(F)F.c1cc(CN2CCO[C@H]3[C@H](OCCN4CCCC4)CC[C@@H]32)co1", "Percent Effect": 81.09}, {"smiles": "O=C(O)c1cn(CC2CCCN(c3nc4ccccc4s3)C2)nn1", "note": "(centres undefined)", "Percent Effect": -26.21}, {"smiles": "CC(=O)N(C)CCc1nc(-c2cc(C(N)=O)co2)cs1", "Percent Effect": -0.5467}, {"smiles": "Cn1c(=O)[nH]c2cc(C(=O)OCC(F)F)ccc21", "Percent Effect": -3.927}, {"smiles": "O=C(Nc1cc(-c2cccnc2)no1)C1CCC1", "Percent Effect": 9.123}, {"smiles": "COc1cccc(S(=O)(=O)NC(=O)COC2CCCC2)c1", "Percent Effect": 0.104}, {"smiles": "CS(=O)(=O)NCc1cn2c(n1)CN(Cc1ccoc1)CC2.O=C(O)C(F)(F)F", "Percent Effect": 2.843}, {"smiles": "CCN1CC[C@]2(CN(C(=O)C3CCOCC3)C[C@H]2c2ccccc2)C1=O", "Percent Effect": -4.584}, {"smiles": "Cc1ccoc1C(=O)N1CC[C@H]2OCC[C@@]2(COCc2ccncc2)C1", "Percent Effect": -2.681}, {"smiles": "COc1c(CNCc2ccccc2Cn2cncn2)c(C)nn1C", "Percent Effect": -0.9882}, {"smiles": "CCC(Oc1ccc(N(C)S(C)(=O)=O)cc1)C(N)=O", "note": "(centres undefined)", "Percent Effect": 16.67}, {"smiles": "COCCC(=O)N1CCCC([C@@H]2C[C@H](C(F)F)n3ncnc3N2)C1", "note": "(some centres undefined)", "Percent Effect": 128.9}, {"smiles": "CN(CCc1cn[nH]c1)C(=O)CCc1ccc(Cl)cc1", "Percent Effect": 144.4}, {"smiles": "Fc1ccc(OCCCNC2=NCCCN2)cc1.I", "Percent Effect": 81.36}, {"smiles": "CCc1noc(CN(C)C(=O)c2ccccc2-c2ncn[nH]2)n1", "Percent Effect": -19}, {"smiles": "CC(C)Cc1cc(C(=O)O)nc2[nH]c(=O)[nH]c(=O)c12", "Percent Effect": 118.2}, {"smiles": "O=C(NCc1cnc2n1CCN(CC1CC1)C2)C1CC1.O=C(O)C(F)(F)F", "Percent Effect": 80.69}, {"smiles": "O=C(Nc1ccccc1)c1ccc(NCc2ccncc2)nn1", "Percent Effect": -22.46}, {"smiles": "O=C(c1cc2ccccc2o1)N1CCN(Cn2cc(Cl)cn2)CC1", "Percent Effect": -7.476}, {"smiles": "COc1cc(N2CCCC(c3nccn3Cc3ccncc3)C2)ncn1", "note": "(centres undefined)", "Percent Effect": 26.87}, {"smiles": "Cc1cnn(CC2CCCCN2C(=O)Cc2c(C)noc2Cl)c1", "note": "(centres undefined)", "Percent Effect": 116.9}, {"smiles": "O=C(c1ccc2c(c1)COC2)N1CCCC(n2cncn2)C1", "note": "(centres undefined)", "Percent Effect": 130}, {"smiles": "CN(C)C(=O)c1cccc(NC(=O)Cc2cc(F)ccc2F)n1", "Percent Effect": -6.771}, {"smiles": "O=c1c(CN2CCCCC2)coc2ccc(Cl)cc12", "Percent Effect": -1.352}, {"smiles": "O=c1c2cccnc2cnn1CC(O)c1ccc(F)c(F)c1", "note": "(centres undefined)", "Percent Effect": -16.55}, {"smiles": "Cc1nc(C)n(Cc2cccc(NC(=O)N(C)CCC(C)O)c2)n1", "note": "(centres undefined)", "Percent Effect": -6.821}, {"smiles": "CCn1nccc1CN(C)C(=O)Cn1nc(C)cc1C", "Percent Effect": 69.47}, {"smiles": "Cc1cc(CN2CCN(C(=O)NC(C)c3cccnc3)CC2)on1", "note": "(centres undefined)", "Percent Effect": -9.533}, {"smiles": "CC(C)n1cc(C(=O)NCCN(C)C)c2n[nH]c(=O)c-2c1", "Percent Effect": 115.3}, {"smiles": "CC(C)c1nc(/C=C/c2cnn(-c3ccc(Cl)cc3)c2)ncc1C(=O)O", "Percent Effect": -7.437}, {"smiles": "CN(C)C(C(=O)NCCSc1ncn[nH]1)c1cccc(F)c1", "note": "(centres undefined)", "Percent Effect": -5.881}, {"smiles": "COCCC(=O)N1C[C@@H](O)[C@H](N2CCN(c3ccccc3)CC2)C1", "Percent Effect": 133.4}, {"smiles": "Cc1nnsc1CN1C[C@H]2CC[C@@H]1CN(Cc1ccccc1)C2", "Percent Effect": 2.749}, {"smiles": "COc1cc(F)c(CN2CCN(CC(C)C)C(=O)C2C)cc1OC", "note": "(centres undefined)", "Percent Effect": 4.949}, {"smiles": "Cc1noc(C)c1CCCNC(=O)C1CCCN(C(=O)C2CC2)C1", "note": "(centres undefined)", "Percent Effect": -0.7156}, {"smiles": "COc1ccc(OCCN2CCOCS2(=O)=O)cc1", "Percent Effect": -3.078}, {"smiles": "CC(NC(=O)c1cc2n(n1)CCCN(C)C2)c1cn2ncsc2n1", "note": "(centres undefined)", "Percent Effect": 2.374}, {"smiles": "O=C1CCN(C(=O)CCc2cc(Br)cs2)CCN1", "Percent Effect": -5.326}, {"smiles": "CSCCC(=O)NS(=O)(=O)c1ccc2c(c1)OCCO2", "Percent Effect": 2.619}, {"smiles": "Cc1c(NCc2cccc(C#N)c2)cccc1S(=O)(=O)NC1CC1", "Percent Effect": -25.48}, {"smiles": "NC(=O)NCC(=O)N1CCC(c2cc(-c3ccccc3Cl)n[nH]2)CC1", "Percent Effect": 9.084}, {"smiles": "Cc1cccc(NC(=O)N2CCCn3cnc(CN(C)C(C)C)c3C2)c1.O=C(O)C(F)(F)F", "Percent Effect": 110.9}, {"smiles": "Cc1cn2c(=O)c(-c3ccnc(N(C)C4CCCCC4)n3)cnc2s1", "Percent Effect": 84.88}, {"smiles": "Cc1nc(C)n(CC2CN(CC(=O)NC3CCCC3)CCO2)n1", "note": "(centres undefined)", "Percent Effect": 112.4}, {"smiles": "O=C(NC[C@H]1OC[C@@H]2CCN(C(=O)c3ccco3)C[C@@H]21)C1CC1", "Percent Effect": -4.179}, {"smiles": "CCCn1ccnc1CN1C[C@@H](NC(C)=O)[C@H](c2ccc(C)cc2)C1", "Percent Effect": -5.902}, {"smiles": "CN(C)C(=O)Cc1ccccc1NCc1cc(C#N)ccc1F", "Percent Effect": 6.834}, {"smiles": "NC(=O)c1ccccc1Oc1cnc(C2CCCN2)cn1", "note": "(centres undefined)", "Percent Effect": 134.2}, {"smiles": "CN(C)C(=O)CN1CCC2(CC1)COc1ccccc1S(=O)(=O)N(C)C2.O=C(O)C(F)(F)F", "Percent Effect": 107.3}, {"smiles": "Cc1cc(N2CCC(CO)(CC3CCCCO3)CC2)nc2ccccc12", "note": "(centres undefined)", "Percent Effect": -15.69}, {"smiles": "COc1cc(CNC2CCCc3c2cnn3C)cc(OC)c1.Cl", "note": "(centres undefined)", "Percent Effect": 0.06204}, {"smiles": "CS(=O)(=O)N1CC(c2ncn3ccccc23)C1", "Percent Effect": 16}, {"smiles": "CC(C)c1nnc(CNC2CCCN(Cc3noc(C4CC4)n3)C2)o1", "note": "(centres undefined)", "Percent Effect": 144.7}, {"smiles": "Cc1n[nH]c(C)c1NC(=O)CN1CCn2c(nnc2C(C)C)C1", "Percent Effect": -1.446}, {"smiles": "Cn1cc(CN2CCc3c(cnc(-c4ccccc4)c3C(=O)O)C2)cn1.O=C(O)C(F)(F)F.O=C(O)C(F)(F)F", "Percent Effect": -3.13}, {"smiles": "Cc1ccc(CS(=O)(=O)NCc2ccco2)cc1", "Percent Effect": 3.7}, {"smiles": "O=C(NCCc1nnc2n1CCC2)NCC1(c2ccccc2F)CC1", "Percent Effect": 109}, {"smiles": "CC(C)N(C)[C@@H]1CCN(C(=O)[C@H]2CCCO2)[C@H]1Cc1cnn(C)c1", "Percent Effect": -7.042}, {"smiles": "CCc1ccc(S(=O)(=O)NCC2CCN(c3cnccn3)CC2)s1", "Percent Effect": 118.2}, {"smiles": "Cc1cn(CC(=O)NC2CCN(C(C)C)CC2)c2ccccc12", "Percent Effect": -15.19}, {"smiles": "CCCS(=O)(=O)N1CCn2cc(CNc3ccccn3)nc2C1.O=C(O)C(F)(F)F", "Percent Effect": -1.498}, {"smiles": "COCCCN(Cc1cnc(N2CCCC2)nc1)C1CCN(C)CC1", "Percent Effect": 104.1}, {"smiles": "CNC(=O)CN1CCCC(Cc2ccccc2OC)C1", "note": "(centres undefined)", "Percent Effect": 4.844}, {"smiles": "CC[C@H](C)Nc1nccc(-c2cnc3sc(C)c(C)n3c2=O)n1", "Percent Effect": -3.163}]}]}
